# Where “and” joins values, the source holds several entries; their conditions need not be identical. Equal values may be shown once. Results filed as inconclusive are left out. Where a call stands in place of a potency, no number is given. Calls of active or inactive are those of the source. Unless noted, the call rests on the fitted dose curve; in most records, active means well fitted curve in the direction sought with a large enough effect; inconclusive means small, poorly fitted or top-dose-only effect, or another doubt; inactive means no such curve, though single readings can be large; an effect the other way counts as inactive or inconclusive.
# Columns and labels:
# [1] = target: Thyrotropin-releasing hormone receptor (Homo sapiens) (UniProt P34981); assay: qHTS for Small Molecule Agonists and Allosteric Enhancers of Human TRH Receptor: Validation Screen for Agonists (AID 493127;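 active means calcium activation more than 3 SD above the typical response in the agonist read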;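 further: intracellular calcium rise by fluo-8 fluorescence before TRH EC20 addition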); conditions: TRH receptor agonist cell assay; at 2 µM; stronger effect = higher value
# How it was run: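 Compounds are added by online pintool to dye-loaded TRHR cells while fluorescence is recorded every second. A rise in calcium signal during the agonist read marks activation; a later 10 nM TRH addition (EC20) serves the separate enhancer mode.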
# [2] = Nrf2 qHTS screen for inhibitors: Validation (AID 493153; active means well fitted inhibition curve with a large enough effect in the main read-out, with a control signal flat, not every such curve was filed as active); conditions: A549 ARE-Fluc reporter, 18-24 h; viability change: measured here: cytotoxicity max response; luciferase luminescence, at 46.1 µM (top of the series)
# How it was run: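 A549 ARE_Fluc, 5% FBS OPTI-MEM; cpd titration, 18-24 h, 37°C/5% CO2. Read 1: CellTiter-Fluor (Ex 405/Em 525), cytotox. Read 2: luciferase lum, Nrf2 activity.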
# [3] = qHTS for Inhibitors of Cell Surface uPA Generation: Validation Assay (AID 493164); conditions: mouse cells, plasminogen activation; series mostly up to 38.3 µM;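 further: RAW 264.7 macrophage cells exposed to compound for 18 h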
# How it was run: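 ATP-Lite luminescence read-out: ATP remains high when uPA activity-dependent LF translocation into the cytoplasm is blocked. RAW 264.7 cells, 18 h compound exposure at 37 C; 7-point titration, 2.45 nM to 38.3 uM final.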
# [4] = target: Galactokinase (Homo sapiens) (UniProt P51570); assay: qHTS Validation Assay for Inhibitors of Human Galactokinase (GALK) (AID 493189); conditions: purified human GALK enzyme activity, qHTS 7-point titration; series mostly up to 57.5 µM
# How it was run: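 GALK (5 nM) with 35 uM ATP and 100 uM galactose in HEPES pH8.0, MgCl2, NaCl, DTT, BSA; 1 h at room temperature. Residual ATP read by Kinase-Glo Plus luminescence after 10 min.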
# [5] = Validation screen for small molecules that induce DNA re-replication in SW480 colon adenocarcinoma cells (AID 504364); conditions: DNA re-replication phenotype (high-content imaging); series mostly up to 46.1 µM
# How it was run: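 Image-based qHTS: compounds were incubated with SW480 cells for 48 hr, nuclei stained with Hoechst, and per-nucleus fluorescence intensity scanned to flag cells with excess DNA content.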
# [6] = target: Peptidyl-prolyl cis-trans isomerase NIMA-interacting 1 (Homo sapiens) (UniProt Q13526); assay: qHTS Validation Assay to Find Inhibitors of Pin1 (AID 504536; active means well fitted inhibition curve with a large enough effect in the polarisation, with a control signal flat, not every such curve was filed as active; the % refers to the polarisation); conditions: Pin1 fluorescence polarization peptide binding assay; series mostly up to 57.5 µM
# How it was run: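 Fluorescence polarization competition: compounds (titration) displace HiFluor-488-labeled Pin1-1b peptide from Pin1 (0.3 uM final) in pH 7.5 HEPES buffer with DTT, 10 min at room temperature; %Activity normalized to no-enzyme wells, curves fitted.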
# [7] = target: Phosphoglycerate kinase, glycosomal (Trypanosoma brucei brucei) (UniProt P07378); assay: qHTS Validation Assay to Find Inhibitors of Phosphoglycerate Kinase (AID 504547); conditions: enzymatic PGK inhibition, coupled luminescence read-out; series mostly up to 57.5 µM
# How it was run: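 Compounds are pinned into the substrate/PGK mixture, and GAPDH (100nM final) is added to start the reaction by producing 1,3-BPG. After 60 minutes at room temperature, Kinase-Glo Plus is added and luminescence is measured 10 minutes later.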
# [8] = target: phosphoglycerate mutase (Leishmania major) (UniProt Q4Q090); assay: qHTS Validation Assay to Find Inhibitors of Phosphoglycerate Mutase (AID 504548); conditions: biochemical enzyme activity; series mostly up to 57.5 µM
# How it was run: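 Lm PGAM at 1.25 nM final with substrate in 100 mM TEA pH 7.6, 5 mM MgCl2, 0.01% Tween-20; 45 min at room temperature. Kinase-GloPlus added, 10 min, end-point luminescence read.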
# [9] = Inducers of the Endoplasmic Reticulum Stress Response (ERSR) in human glioma: Validation (AID 504836); conditions: human glioma cells, ER stress response reporter; series mostly up to 38.3 µM
# How it was run: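 Stably transfected U87-MG glioma cells carrying a GRP78-based luciferase sensor; 16 h compound incubation. Luminescence end-point read 10 min after Bright-Glo addition at room temperature.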
# [10] = target: Ubiquitin carboxyl-terminal hydrolase 1 (Homo sapiens) (UniProt O94782); assay: Inhibitors of USP1/UAF1: Pilot qHTS (AID 504865); conditions: purified USP1/UAF1, Ub-rhodamine cleavage fluorescence; series mostly up to 114 µM;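 further: rhodamine fluorescence freed from ubiquitin-rhodamine substrate followed over time; top concentration of the series differs between compounds; nearly all actives have a fitted effect of over 35% in size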
# How it was run: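 USP1/UAF1 complex (1nM) preincubated with compound 15 min at room temperature, then Ub-Rho substrate (150nM final) added. Fluorescence read kinetically at 480/540 nm, 6 reads every 60 seconds. Buffer: 50mM HEPES pH 7.8, 0.5mM EDTA, 0.1 mg/ml BSA, 1mM TCEP, 0.01% Tween-20.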
# [11] = qHTS for Inhibitors of ATXN expression: Validation of Cytotoxic Assay (AID 588349); conditions: cytotoxicity counter-screen for ATXN expression inhibitors, cell viability; series mostly up to 57.1 µM
# How it was run: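 Titrated compounds are added to cultured HEK293 cells, which are then held at 37 degrees C for 72 hr; loss of intracellular ATP, measured with CellTiter Glo, indicates toxicity.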
# [12] = qHTS for Inhibitors of ATXN expression: Validation (AID 588378); conditions: cell-based ATXN2 expression reporter assay, luminescence; series mostly up to 57.1 µM; further: nearly all actives have a fitted effect of over 75% in size; further: potency means the concentration at half of the fitted maximal effect
# How it was run: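 Luminescence from an ATXN2-FFLuc reporter in HEK293 cells served as read-out after 24 h compound treatment at 37 degrees C; CellTiter-Fluor fluorescence was recorded first to assess viability.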
# [13] = target: DNA dC->dU-editing enzyme APOBEC-3G (Homo sapiens) (UniProt Q9HC16); assay: qHTS for inhibitors of Vif-A3G interactions: Validation (AID 588379); conditions: Vif-A3G protein interaction assay; series mostly up to 46.1 µM
# How it was run: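 Yellow fluorescence (Ex 488, Em 500-530) of Vif-coexpressing HeLa A3G-eYFP cells, scanned by Acumen cytometer, reports blocked A3G degradation. Cells plated at 700/well overnight at 37 deg C before compound addition, then a further overnight compound incubation at 37 deg C.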
# Ubiquitin carboxyl-terminal hydrolase 1 (Homo sapiens), sequence (O94782 whole entry, looked up): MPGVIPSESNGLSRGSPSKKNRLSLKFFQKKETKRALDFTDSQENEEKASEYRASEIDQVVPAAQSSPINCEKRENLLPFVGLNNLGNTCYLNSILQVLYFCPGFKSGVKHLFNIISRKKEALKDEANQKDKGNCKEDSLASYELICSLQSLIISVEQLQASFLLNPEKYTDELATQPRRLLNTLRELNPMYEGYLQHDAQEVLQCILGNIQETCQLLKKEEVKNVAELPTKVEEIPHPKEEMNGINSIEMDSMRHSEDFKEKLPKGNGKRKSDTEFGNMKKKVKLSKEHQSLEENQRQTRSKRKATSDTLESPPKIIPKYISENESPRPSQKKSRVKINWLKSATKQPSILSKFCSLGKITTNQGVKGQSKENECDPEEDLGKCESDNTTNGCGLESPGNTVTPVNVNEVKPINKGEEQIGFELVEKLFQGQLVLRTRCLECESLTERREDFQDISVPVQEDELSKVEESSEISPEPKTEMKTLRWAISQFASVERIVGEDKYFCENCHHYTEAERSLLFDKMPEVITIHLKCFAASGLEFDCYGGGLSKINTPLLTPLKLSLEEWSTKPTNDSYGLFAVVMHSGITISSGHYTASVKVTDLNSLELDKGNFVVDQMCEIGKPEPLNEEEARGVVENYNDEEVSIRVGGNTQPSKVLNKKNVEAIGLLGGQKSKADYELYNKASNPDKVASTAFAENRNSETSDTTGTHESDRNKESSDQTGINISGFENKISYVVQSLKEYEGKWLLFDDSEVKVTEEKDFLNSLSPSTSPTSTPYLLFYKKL
# Thyrotropin-releasing hormone receptor (Homo sapiens), sequence (P34981 whole entry, looked up): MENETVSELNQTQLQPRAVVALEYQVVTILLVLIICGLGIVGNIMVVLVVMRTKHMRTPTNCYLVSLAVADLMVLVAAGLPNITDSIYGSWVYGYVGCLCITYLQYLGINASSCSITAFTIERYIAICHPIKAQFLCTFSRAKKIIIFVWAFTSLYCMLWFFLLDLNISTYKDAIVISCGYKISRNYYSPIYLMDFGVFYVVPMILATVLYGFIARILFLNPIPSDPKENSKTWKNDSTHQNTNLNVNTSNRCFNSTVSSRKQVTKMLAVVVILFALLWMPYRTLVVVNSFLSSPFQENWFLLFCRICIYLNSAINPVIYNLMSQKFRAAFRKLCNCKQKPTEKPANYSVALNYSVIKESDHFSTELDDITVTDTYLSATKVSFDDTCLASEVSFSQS
# phosphoglycerate mutase (Leishmania major), sequence (Q4Q090 1-553): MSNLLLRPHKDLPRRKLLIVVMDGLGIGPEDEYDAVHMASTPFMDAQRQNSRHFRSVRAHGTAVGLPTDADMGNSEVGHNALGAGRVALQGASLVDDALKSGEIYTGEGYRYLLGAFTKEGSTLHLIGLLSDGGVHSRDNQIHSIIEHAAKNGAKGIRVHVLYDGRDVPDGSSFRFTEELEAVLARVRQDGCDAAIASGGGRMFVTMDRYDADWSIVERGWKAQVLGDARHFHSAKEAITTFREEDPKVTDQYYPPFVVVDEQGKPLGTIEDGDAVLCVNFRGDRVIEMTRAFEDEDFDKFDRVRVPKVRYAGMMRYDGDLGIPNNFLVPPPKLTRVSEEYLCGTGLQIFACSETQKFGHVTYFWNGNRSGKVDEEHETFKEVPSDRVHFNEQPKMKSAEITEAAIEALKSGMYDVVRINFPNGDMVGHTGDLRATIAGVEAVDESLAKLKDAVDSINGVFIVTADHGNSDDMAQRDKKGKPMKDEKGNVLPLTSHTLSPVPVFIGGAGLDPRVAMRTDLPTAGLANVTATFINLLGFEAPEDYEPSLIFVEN
# DNA dC->dU-editing enzyme APOBEC-3G (Homo sapiens), sequence (Q9HC16 whole entry, looked up): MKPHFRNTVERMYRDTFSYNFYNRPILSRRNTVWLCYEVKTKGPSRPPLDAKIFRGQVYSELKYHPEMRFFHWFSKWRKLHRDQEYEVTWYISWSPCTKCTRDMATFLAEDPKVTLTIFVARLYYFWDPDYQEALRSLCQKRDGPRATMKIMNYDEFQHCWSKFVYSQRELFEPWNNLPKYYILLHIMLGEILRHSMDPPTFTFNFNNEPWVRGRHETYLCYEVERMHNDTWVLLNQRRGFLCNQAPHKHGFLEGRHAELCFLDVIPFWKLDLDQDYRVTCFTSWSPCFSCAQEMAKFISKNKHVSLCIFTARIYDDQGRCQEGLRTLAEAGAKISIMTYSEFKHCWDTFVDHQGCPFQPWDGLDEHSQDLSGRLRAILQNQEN
# Peptidyl-prolyl cis-trans isomerase NIMA-interacting 1 (Homo sapiens), sequence (Q13526 whole entry, looked up): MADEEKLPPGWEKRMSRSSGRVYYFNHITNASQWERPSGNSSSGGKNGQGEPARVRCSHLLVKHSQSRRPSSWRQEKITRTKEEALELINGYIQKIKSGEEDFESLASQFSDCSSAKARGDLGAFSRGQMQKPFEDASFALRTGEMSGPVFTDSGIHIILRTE
# Phosphoglycerate kinase, glycosomal (Trypanosoma brucei brucei), sequence (P07378 whole entry, looked up): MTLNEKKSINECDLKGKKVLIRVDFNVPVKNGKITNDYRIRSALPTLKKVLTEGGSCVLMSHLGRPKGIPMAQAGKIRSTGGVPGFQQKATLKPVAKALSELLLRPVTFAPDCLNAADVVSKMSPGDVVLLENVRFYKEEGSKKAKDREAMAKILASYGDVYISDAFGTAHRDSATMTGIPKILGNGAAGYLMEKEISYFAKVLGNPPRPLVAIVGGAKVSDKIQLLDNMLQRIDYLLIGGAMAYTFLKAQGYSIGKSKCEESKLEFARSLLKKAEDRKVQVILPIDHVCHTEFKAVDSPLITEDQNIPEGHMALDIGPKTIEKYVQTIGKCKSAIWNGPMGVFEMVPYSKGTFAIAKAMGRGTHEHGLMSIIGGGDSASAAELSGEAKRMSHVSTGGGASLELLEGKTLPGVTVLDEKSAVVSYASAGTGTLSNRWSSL
# Galactokinase (Homo sapiens), sequence (P51570 whole entry, looked up): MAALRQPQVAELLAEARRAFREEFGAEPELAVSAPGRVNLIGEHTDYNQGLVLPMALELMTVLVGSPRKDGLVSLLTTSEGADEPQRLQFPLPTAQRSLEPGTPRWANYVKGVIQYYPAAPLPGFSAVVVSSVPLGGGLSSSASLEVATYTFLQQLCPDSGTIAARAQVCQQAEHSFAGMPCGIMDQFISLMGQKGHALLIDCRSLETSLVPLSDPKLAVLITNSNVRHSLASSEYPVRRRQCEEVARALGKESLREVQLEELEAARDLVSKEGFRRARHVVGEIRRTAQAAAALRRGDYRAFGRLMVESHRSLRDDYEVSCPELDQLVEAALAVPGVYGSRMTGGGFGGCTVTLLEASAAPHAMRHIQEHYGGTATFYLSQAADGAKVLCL
Compound,activation [1],outcome [2],viability change [2],outcome [3],outcome [4],outcome [5],outcome [6],outcome [7],outcome [8],Potency [9],Potency [10],outcome [11],Potency [12],outcome [13]
O=C1CCCN1CC#CCN1CCCC1,3.06% (inactive),inactive,3.92%,inactive,inactive,inactive,inactive,inactive,inactive,inactive,inactive,inactive,inactive,inactive
CS(=N)(=O)CC[C@H](N)C(=O)O (some centres undefined),0.312% (inactive),inactive,3.11%,inactive,inactive,inactive,inactive,inactive,inactive,inactive,inactive,inactive,inactive,
Cc1nccc2c1[nH]c1ccccc12,0.938% (inactive),inactive,6.29%,inactive,inactive,inactive,inactive,inactive,inactive,inactive,inactive,inactive,inactive,inactive
O=C(Cc1ccc(Cl)c(Cl)c1)N1CCCCC1CN1CCCC1 (centres undefined),1.12% (inactive),inactive,7.56%,inactive,inactive,inactive,inactive,inactive,inactive,inactive,inactive,,,
CC(=O)NCCc1c[nH]c2ccccc12,0.375% (inactive),inactive,1%,inactive,inactive,inactive,inactive,inactive,inactive,inactive,inactive,inactive,inactive,inactive
CC(=O)[C@H]1CCC2C3CC[C@H]4C[C@H](O)CC[C@]4(C)C3CC[C@@]21C (some centres undefined),-6% (inactive),inactive,-0.378%,inactive,inactive,inactive,,inactive,inactive,inactive,inactive,inactive,inactive,
CC(C)NC(C)Cc1ccc(I)cc1 (centres undefined),2.38% (inactive),inactive,2.82%,inactive,inactive,inactive,inactive,inactive,inactive,inactive,inactive,inactive,,
NCCc1c[nH]c2ccccc12,-0.438% (inactive),inactive,-0.0651%,inactive,inactive,inactive,inactive,inactive,inactive,inactive,inactive,inactive,inactive,
NC1CC1c1ccccc1 (centres undefined),1.44% (inactive),inactive,-9.56%,inactive,inactive,inactive,inactive,inactive,inactive,inactive,inactive,inactive,inactive,
COc1cc(C(O)CN)ccc1O (centres undefined),0.375% (inactive),inactive,-5.73%,inactive,inactive,inactive,inactive,inactive,inactive,inactive,inactive,inactive,inactive,
O=C(O)[C@@H]1CCN1,0.75% (inactive),inactive,8.8%,inactive,inactive,inactive,inactive,inactive,inactive,inactive,inactive,inactive,inactive,
CCCN1CCO[C@@H]2c3cc(O)ccc3OC[C@H]21,1.06% (inactive) and 0% (inactive),inactive,-0.639% and -4.02%,inactive,inactive,inactive,inactive,inactive,inactive,inactive,inactive,inactive,inactive,
CN[C@@H]1C[C@@H](c2ccc(Cl)c(Cl)c2)c2ccccc21,29.8% (inactive),inactive,3.66%,inactive,inactive,inactive,inactive,inactive,inactive,inactive,inactive,,20 µM (active),
NCCc1c[nH]c2ccc(O)cc12,1.44% (inactive),inactive,0.321%,inactive,inactive,inactive,inactive,inactive,inactive,inactive,inactive,inactive,inactive,inactive
CC(Cc1ccc(O)cc1)NCC(O)c1cc(O)cc(O)c1 (centres undefined),0.688% (inactive),inactive,-4.39%,inactive,inactive,inactive,inactive,inactive,inactive,inactive,inactive,inactive,inactive,

# Source: PubChem BioAssay (NCATS)
